# Screening data from PubChem.
# An excerpt weighted towards active compounds, which were near 17% of everything screened.
# HepG2 viability: counter-screen for TGF-b inhibitors: cytotoxicity in HepG2 cells; Potency, µM (titrated, usually from 46.1 µM), without a hit: at the highest dose activity change, negative = cytotoxicity, actives largely listed as cytotoxic; HepG2 CAGA-GFP viability, ATP luminescence, 18 h; 0.76% of 410,000 active
#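 CellTiter-Glo luminescence gave cytotoxicity after 18 hours at 37 degrees C. The cells were HepG2 CAGA-GFP in 1% FBS DMEM, stimulated with 500 pg/mL TGF-beta after compound addition. %Activity was normalised to no-cell wells (complete cell-killing) and DMSO (no toxicity), and curves were fitted and classified.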
# DT40 TDP1 CPT: growth inhibition of DT40 Tdp1-/-;hTDP1 cells with camptothecin (screen for TDP1 inhibitors) | chicken DT40 Tdp1-/-;hTDP1 cells + 20 nM CPT, ATP luminescence, 48 h | Potency, µM (series often up to 46.2 µM), for the others: top-dose activity change, negative = growth inhibition, usual class: inhibitors | 12% of 420,000 active | AID 686979; also: % is scaled to controls: 0 for no effect and ±100 for the full control effect; nearly all actives have a fitted effect of over 55% in size
#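 Cell growth measured by CellTiter-Glo luminescence after a minimum 48 h, 37 C compound exposure with 20 nM CPT in Tdp1-knockout DT40 cells stably expressing hTDP1, seeded 400/well; qHTS titration format.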
# ATXN2 expr inh: inhibitors of ATXN2 expression. HEK-293 ATXN2-luciferase reporter, luminescence, 24 h. Potency, µM (highest dose often 57 µM), inactives show at the top dose activity change, negative = inhibition, hits mostly inhibitors. 0.72% of 360,000 active. AID 1745845; also: % is scaled to controls: 0 for no effect and ±100 for the full control effect; nearly all actives have a fitted effect of over 55% in size
#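 qHTS (up to 57 uM final) was run with 24 h compound exposure of reporter cells at 37 °C. Each well was multiplexed: SteadyGlo luminescence measured ATXN2-luciferase expression after a fluorogenic Gly-Phe-AFC viability readout (25 uM final).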
# DT40 TDP1 no CPT: qHTS for Inhibitors of human tyrosyl-DNA phosphodiesterase 1 (TDP1): qHTS in cells in absence of CPT; DT40 Tdp1-/- hTDP1 cells, no CPT, ATP luminescence, 48 h; Potency, µM (top dose mostly 46.2 µM), without a hit: at the highest dose activity change, negative = growth inhibition, hits mostly inhibitors; 15% of 420,000 active; AID 686978, 2013; also: % is scaled to controls: 0 for no effect and ±100 for the full control effect; nearly all actives have a fitted effect of over 55% in size
#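 A cellular qHTS used chicken DT40 cells lacking endogenous Tdp1 but carrying stably transfected human TDP1. Compounds were applied without camptothecin, and cell growth kinetics were judged by ATP-dependent luminescence after ≥48 hr.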
# S2 tox: viability counter-screen for ATXN expression inhibitors; S2 cells (HEK-293 line with an ATXN2-luciferase reporter) viability, CellTiter-Fluor protease fluorescence, 24 h; Potency, µM (series often up to 56.7 µM), hits mostly cytotoxic; 0.49% of 400,000 active; AID 651635; also: nearly all actives have a fitted effect of over 40% in size
# TGFb inhibitor: inhibitors of TGF-b signaling; HepG2 CAGA-GFP TGF-b/SMAD3 reporter, GFP fluorescence, 18 h; TGF-beta stimulated, 500 pg/mL final; Potency, µM (titrated, usually from 46.1 µM), without a hit: at the highest dose activity, negative = inhibition, actives largely listed as inhibitors; 1.2% of 410,000 active; also: % is scaled to controls: 0 for no effect and ±100 for the full control effect; nearly all actives have a fitted effect of over 65% in size
#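 Read-out: total well GFP (ex488/em500-530) summed from mean per-cell fluorescence. Cells: HEPG2 CAGA-GFP, 1% FBS DMEM, 18 h at 37 degrees C with 500 pg/mL final TGF-beta. Unstimulated wells served as the full-inhibition control; stimulated DMSO wells = 0%.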
# Numbers without * were called inactive; i = inactive; u = inconclusive; x = not tested or not shown; [ ] = dose if it differs, or a comment. Calls follow the shape of the dose curve; as a rule, active = well fitted curve in the direction sought with a large enough effect; inconclusive = small, poorly fitted or top-dose-only effect, or another doubt; inactive = no such curve, though single readings can be large; an effect the other way counts as inactive or inconclusive. Potency is read from the fitted curve at half-maximal effect.
SMILES,HepG2 viability,DT40 TDP1 CPT,ATXN2 expr inh,DT40 TDP1 no CPT,S2 tox,TGFb inhibitor
CCC(C(=O)NCc1ccccc1OC)c1ccccc1 (stereo not given),-16.4%,-23.5%,-4.7%,-10.7%,i,0.5%
Cc1c(C(=O)N(Cc2cccc(Br)c2)C2CCS(=O)(=O)C2)oc2ccccc12 (stereo not given),-3.1%,u,-32.8%,20.6µM*,u,u
CCOc1ccccc1NC(=O)CCS(=O)(=O)c1ccc2c(c1)oc(=O)n2C,9.7%,-11.0%,-2.1%,-19.1%,i,2.4%
COc1ccc(C(=O)Nc2nc(-c3ccc([N+](=O)[O-])cc3)c(-c3ccc(OC)cc3)s2)cc1,18.4%,u,0.9%,10.3µM*,i,3.3%
C/C(=N\NC(=O)c1cccs1)c1cccnc1,2.2%,14.6µM*,33.4%,25.9µM*,i,5.4%
Cc1ccc(C)n1-c1nnc(N2CCCC(C(=O)NCc3ccc(F)cc3)C2)s1 (stereo not given),-5.0%,18.4µM*,-17.4%,8.2µM*,i,0.0%
CCOC(=O)c1cc(-c2ccccc2)n(CCCC(=O)Nc2ccc(C)cc2Cl)c1C,-26.5%,u,x,u,x,-13.8%
N#C/C(=N/Nc1ccccc1[N+](=O)[O-])C(N)=S,-35.8%,-28.3%,-9.7%,u,i,u
CCN(CC)S(=O)(=O)c1ccc(-n2c(=O)c(C(C)C)c(C)n2C)cc1,2.1%,-20.2%,12.6%[11.3 µM],u,i,-15.5%
O=C(CCC(=O)N1CCOCC1)NCCc1ccc(Cl)cc1Cl,-4.1%,-11.9%,-5.7%,u,i,-7.8%
Cc1ccc2ccccc2c1C(O)c1ncc(-c2ccccc2Cl)[nH]1 (stereo not given),-37.9%,25.9µM*,-13.7%,u,u,-29.6%
CCOC(=O)c1cc(-c2ccc(C)cc2)n(CCC(=O)Nc2nc3c(C)cccc3s2)c1C,-16.3%,u,-13.2%,u,i,u
Clc1ccc2c(NCc3cccs3)ncnc2c1,-3.0%,13µM*,x,20.6µM*,i,-8.2%
COc1ccc(OC)c(NC(=O)c2nc(S(=O)(=O)Cc3ccccc3F)ncc2Cl)c1,3.16µM*,1µM*,x,0.631µM*,x,u
COc1cc(C(=O)Nc2ccc3nc(N4CCN(C)CC4)cc(C)c3c2)cc(OC)c1OC,-31.0%,u,7.5%,u,i,1.2%
COc1ccc(CCN(C)CC(O)COC(c2ccc(F)cc2)c2ccc(F)cc2)cc1OC (stereo not given),-93.4%,16.4µM*,-19.7%,u,i,-110.1%
COc1ccc(OCC(=O)Nc2ccccc2C(=O)N2CCCC2)cc1,-20.0%,-17.3%,-16.9%,-22.6%,i,1.8%
COc1cc(O)c(C(CC(=O)N2CCCC(C)C2)c2ccc(N(C)C)cc2)c(OC)c1 (stereo not given),-33.0%,u,0.0%,u,i,-3.7%
Cc1ccccc1NC(=O)c1ccc2c(c1)c(C)c(C)n2Cc1ccccc1,-15.4%,7.31µM*,x,4.11µM*,x,u
COc1ccc(Cc2nc3ccc(C(=O)NCCc4ccc(OC)c(OC)c4)cc3o2)cc1,-13.5%,u,x,u,x,u
O=C(NCC1CCCO1)C(c1ccc(F)cc1)N(C(=O)Cn1nnc(-c2ccc(F)cc2)n1)c1cccc(O)c1 (stereo not given),0.6%,u,-18.5%,9.2µM*,i,-20.7%
CC(C)(O)c1ccc2c(c1)CCC1C(C)(C(=O)O)CCCC21C (stereo not given),-17.1%,-8.7%,1.5%,-13.1%,i,-1.2%
COc1ccc(-c2cc3nc(C)cc(C)n3n2)cc1,-41.6%,0.1%,61.0%,-25.2%,i,-14.9%
CC(=O)c1ccccc1OCCn1nc(C(=O)O)c2ccccc2c1=O,-9.9%,-3.1%,-4.0%,16.4µM*,i,-3.6%
O=C(Nc1cccc(S(=O)(=O)NC2=NCCC2)c1)c1cn(-c2ccccc2)nc1-c1ccc(F)cc1,-33.4%,3.66µM*,-22.9%,2.59µM*,u,u
SMILES,HepG2 viability,DT40 TDP1 CPT,ATXN2 expr inh,DT40 TDP1 no CPT,S2 tox,TGFb inhibitor
Cc1cc(N2CCCC2=O)cc(C)c1S(=O)(=O)NCCOc1ccc(C(C)(C)C)cc1,-14.2%,7.31µM*,-12.7%,7.31µM*,i,-4.8%
Cc1c(Cl)cccc1NC(=O)c1cc(S(=O)(=O)N2CCCCC2)cn1C,-11.5%,u,-2.5%,u,i,-1.6%
Cc1ccc(C)c(CN2CCC(CNC(=O)Nc3ccc(C)c(C)c3)CC2)c1,-5.7%,u,u,14.6µM*,i,-0.5%
Cc1ccc2c(CC(=O)Nc3ccc(S(=O)(=O)N4CCCCC4)cc3)coc2c1C,-11.3%,13µM*,u,14.6µM*,i,-19.9%
CCN(CC)S(=O)(=O)c1ccc(N/N=C(\C)c2ccncc2)c([N+](=O)[O-])c1,-6.2%,1.0%,11.4%,u,i,-3.5%
O=C(c1ccc(Cl)cc1)N1N=CCC1(O)c1ccc(Cl)cc1 (stereo not given),-85.5%,u,x,u,i,u
COc1cc2c(cc1NC(=S)NC(=O)/C=C/c1ccco1)oc1ccccc12,-24.7%,16.4µM*,u,u,u,-3.8%
Cc1nc2ccc(-c3nc4ccc(N)cc4[nH]3)cc2[nH]1,-36.1%,2.91µM*,u,4.11µM*,u,u
CCC1=Nc2cc(C(=O)NCCCOC)ccc2Sc2ccc(Br)cc21,-1.2%,1.3µM*,-14.6%,1.3µM*,u,u
O=C(CN(Cc1ccc(F)cc1)C(=O)CCC(=O)Nc1ccccn1)NCc1ccc(F)cc1,9.9%,-16.9%,-11.3%,u,i,13.0%
N#Cc1c(NC(=O)c2cccnc2)sc2c1CCC2,2.9%,23.1µM*,8.2%,u,u,-17.2%
COC(=O)c1c(NC(=O)C2c3ccccc3Oc3ccccc32)sc2c1CCC(C(C)(C)C)C2 (stereo not given),-0.5%,u,3.9%,u,i,-9.1%
O=C(COC(=O)c1cccc(Cl)c1)Nc1cccc(S(=O)(=O)NC2=NCCC2)c1,-9.0%,-11.1%,-5.0%,12.8%,i,23.1%
O=C(NCCc1cccnc1)c1cc(COc2ccc(F)cc2F)on1,-11.6%,u,x,23.1µM*,i,-6.5%
CC(=O)N1CCN(c2nc3ccc([N+](=O)[O-])cc3s2)CC1,-7.8%,u,x,u,i,18.8%
CCCCc1c(C)[nH]c(=S)[nH]c1=O,2.8%,8.5%,x,1.9%,i,9.4%
